According to PMC7862700, “An all-to-all approach to the identification of sequence-specific readers for epigenetic DNA modifications on cytosine”:

Key:
Assay in all cases: DAPPL (digital affinity profiling via proximity ligation, sequencing); 10 mM Tris-HCl pH 7.5, 50 mM NaCl, 1 mM DTT, 4% glycerol, room temperature, 30 min; GST-TFs on glutathione beads, 16-mer random dsDNA library, 0.1% formaldehyde crosslink after washing; high values mean tight binding
[1] = biological target: T1, FLI1 (Homo sapiens, UniProt Q01543 1-452); conditions: protein: recombinant; tags: N-terminal GST; dsDNA, one strand shown
T1 sequence: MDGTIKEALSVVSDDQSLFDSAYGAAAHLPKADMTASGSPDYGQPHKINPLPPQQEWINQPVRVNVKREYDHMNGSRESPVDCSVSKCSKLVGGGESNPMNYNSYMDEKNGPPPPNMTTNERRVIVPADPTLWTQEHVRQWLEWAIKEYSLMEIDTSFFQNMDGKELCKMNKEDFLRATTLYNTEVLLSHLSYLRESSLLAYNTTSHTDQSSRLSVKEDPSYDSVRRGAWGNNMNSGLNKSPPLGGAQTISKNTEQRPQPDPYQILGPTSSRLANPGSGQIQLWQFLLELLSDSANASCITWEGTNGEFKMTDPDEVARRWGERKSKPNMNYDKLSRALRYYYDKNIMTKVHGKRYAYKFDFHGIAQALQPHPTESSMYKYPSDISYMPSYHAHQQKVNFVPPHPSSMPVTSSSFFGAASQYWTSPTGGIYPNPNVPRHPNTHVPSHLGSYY
Summary of the method: (§1)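 After expression in yeast as GST fusions, human transcription factors were bound to glutathione beads, DNA-barcoded and mixed with a tag-only sample. The pools were incubated with 200 nmole of a 16-mer random double-stranded DNA library in Tris/NaCl/DTT/glycerol buffer (30 min, room temperature), washed and crosslinked with 0.1% formaldehyde. Proximity ligation with BsaI/T4 ligase ran for 1 h at 37 °C, before PCR amplification and sequencing on an Illumina NextSeq500. Binding signal is a hexamer's read frequency for a factor divided by its frequency for the tag-only sample.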

[2] = biological target: T2, ELK1 (Homo sapiens, UniProt P19419 1-428); conditions: protein: recombinant; tags: N-terminal GST; dsDNA, one strand shown
T2 sequence: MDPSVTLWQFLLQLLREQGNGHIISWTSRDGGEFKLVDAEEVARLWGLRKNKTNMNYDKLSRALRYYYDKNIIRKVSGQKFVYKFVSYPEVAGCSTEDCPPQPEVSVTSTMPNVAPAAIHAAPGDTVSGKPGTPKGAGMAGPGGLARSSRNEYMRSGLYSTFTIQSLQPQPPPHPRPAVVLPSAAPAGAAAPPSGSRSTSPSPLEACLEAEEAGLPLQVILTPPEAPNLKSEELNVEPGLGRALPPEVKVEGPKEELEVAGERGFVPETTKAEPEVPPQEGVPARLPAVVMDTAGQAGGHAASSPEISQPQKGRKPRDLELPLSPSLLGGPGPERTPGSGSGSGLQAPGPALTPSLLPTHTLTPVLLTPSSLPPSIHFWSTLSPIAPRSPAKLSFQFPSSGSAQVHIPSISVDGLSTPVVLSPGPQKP
Summary of the method: as §1

[3] = biological target: T3, GABPA (Homo sapiens, UniProt Q06546 1-454); conditions: protein: recombinant; tags: N-terminal GST; dsDNA, one strand shown
T3 sequence: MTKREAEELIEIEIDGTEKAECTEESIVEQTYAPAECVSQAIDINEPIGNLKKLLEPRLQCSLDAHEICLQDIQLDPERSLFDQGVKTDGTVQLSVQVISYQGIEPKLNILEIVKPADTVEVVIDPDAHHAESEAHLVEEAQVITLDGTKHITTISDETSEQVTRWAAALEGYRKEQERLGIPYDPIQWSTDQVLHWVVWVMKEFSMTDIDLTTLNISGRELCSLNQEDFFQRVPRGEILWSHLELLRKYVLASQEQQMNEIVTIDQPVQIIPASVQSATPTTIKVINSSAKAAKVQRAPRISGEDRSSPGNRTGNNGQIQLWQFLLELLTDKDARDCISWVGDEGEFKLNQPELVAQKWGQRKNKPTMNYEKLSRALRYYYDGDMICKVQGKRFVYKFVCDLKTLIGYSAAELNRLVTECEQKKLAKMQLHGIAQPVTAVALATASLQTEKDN
Summary of the method: as §1

[4] = biological target: T4, ERG (Homo sapiens, UniProt P11308 1-479); conditions: protein: recombinant; tags: N-terminal GST; dsDNA, one strand shown
T4 sequence: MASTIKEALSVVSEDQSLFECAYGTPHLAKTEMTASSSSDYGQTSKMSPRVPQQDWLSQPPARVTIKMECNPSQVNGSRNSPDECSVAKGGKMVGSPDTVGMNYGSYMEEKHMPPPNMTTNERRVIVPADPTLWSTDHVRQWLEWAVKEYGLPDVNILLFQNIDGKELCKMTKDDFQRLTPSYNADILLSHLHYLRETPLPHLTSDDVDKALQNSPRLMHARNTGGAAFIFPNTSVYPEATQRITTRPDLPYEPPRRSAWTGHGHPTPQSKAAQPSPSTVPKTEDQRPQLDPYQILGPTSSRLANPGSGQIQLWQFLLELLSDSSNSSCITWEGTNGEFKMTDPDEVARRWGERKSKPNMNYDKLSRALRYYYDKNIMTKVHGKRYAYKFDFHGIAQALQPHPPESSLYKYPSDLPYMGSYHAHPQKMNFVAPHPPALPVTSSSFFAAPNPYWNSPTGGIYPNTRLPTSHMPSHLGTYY
Summary of the method: as §1

[5] = biological target: ELF1 (Homo sapiens, UniProt P32519 1-619); conditions: protein: recombinant; tags: N-terminal GST; dsDNA, one strand shown
Summary of the method: as §1

[6] = biological target: T5, EHF (Homo sapiens, UniProt Q9NZC4 1-300); conditions: protein: recombinant; tags: N-terminal GST; dsDNA, one strand shown
T5 sequence: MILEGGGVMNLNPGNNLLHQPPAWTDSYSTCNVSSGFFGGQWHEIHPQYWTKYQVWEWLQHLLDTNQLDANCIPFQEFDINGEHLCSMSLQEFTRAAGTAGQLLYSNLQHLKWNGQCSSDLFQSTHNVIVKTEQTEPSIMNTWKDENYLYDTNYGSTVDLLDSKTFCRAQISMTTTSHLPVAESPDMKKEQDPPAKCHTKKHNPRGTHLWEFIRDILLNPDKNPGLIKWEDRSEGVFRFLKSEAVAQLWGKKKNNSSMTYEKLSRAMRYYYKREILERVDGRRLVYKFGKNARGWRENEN
Summary of the method: as §1

[7] = biological target: SPI1 (Homo sapiens, UniProt P17947 1-270); conditions: protein: recombinant; tags: N-terminal GST; dsDNA, one strand shown
Summary of the method: as §1

[8] = biological target: SPIB (Homo sapiens, UniProt Q01892 1-262); conditions: protein: recombinant; tags: N-terminal GST; dsDNA, one strand shown
Summary of the method: as §1

[9] = biological target: T6, ELK3 (Homo sapiens, UniProt P41970 1-407); conditions: protein: recombinant; tags: N-terminal GST; dsDNA, one strand shown
T6 sequence: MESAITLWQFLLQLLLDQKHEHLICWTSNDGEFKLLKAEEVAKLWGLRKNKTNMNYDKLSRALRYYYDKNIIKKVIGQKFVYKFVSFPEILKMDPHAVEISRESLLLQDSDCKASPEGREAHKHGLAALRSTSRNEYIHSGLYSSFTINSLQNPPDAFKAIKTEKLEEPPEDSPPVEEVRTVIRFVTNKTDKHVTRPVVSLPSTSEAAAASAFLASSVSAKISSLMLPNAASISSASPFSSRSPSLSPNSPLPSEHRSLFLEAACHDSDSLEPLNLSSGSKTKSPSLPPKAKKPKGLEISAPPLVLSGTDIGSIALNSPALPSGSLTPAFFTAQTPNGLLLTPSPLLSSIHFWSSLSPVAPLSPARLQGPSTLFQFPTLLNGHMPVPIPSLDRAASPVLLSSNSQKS
Summary of the method: as §1

[10] = biological target: T7, FEV (Homo sapiens, UniProt Q99581 1-238); conditions: protein: recombinant; tags: N-terminal GST; dsDNA, one strand shown
T7 sequence: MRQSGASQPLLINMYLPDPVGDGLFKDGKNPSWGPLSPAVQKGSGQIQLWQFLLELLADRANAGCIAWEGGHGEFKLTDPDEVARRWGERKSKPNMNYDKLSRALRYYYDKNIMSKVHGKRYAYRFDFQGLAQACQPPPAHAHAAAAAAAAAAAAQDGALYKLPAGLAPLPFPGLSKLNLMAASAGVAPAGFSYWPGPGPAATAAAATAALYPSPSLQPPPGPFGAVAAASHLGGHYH
Summary of the method: as §1

[11] = biological target: ETV5 (Homo sapiens, UniProt P41161 1-510); conditions: protein: recombinant; tags: N-terminal GST; dsDNA, one strand shown
Summary of the method: as §1

[12] = biological target: HSF1 (Homo sapiens, UniProt Q00613 1-529); conditions: protein: recombinant; tags: N-terminal GST; chain copies: 3; dsDNA, one strand shown
Summary of the method: as §1

[13] = biological target: T8, SPIC (Homo sapiens, UniProt Q8N5J4 1-248); conditions: protein: recombinant; tags: N-terminal GST; dsDNA, one strand shown
T8 sequence: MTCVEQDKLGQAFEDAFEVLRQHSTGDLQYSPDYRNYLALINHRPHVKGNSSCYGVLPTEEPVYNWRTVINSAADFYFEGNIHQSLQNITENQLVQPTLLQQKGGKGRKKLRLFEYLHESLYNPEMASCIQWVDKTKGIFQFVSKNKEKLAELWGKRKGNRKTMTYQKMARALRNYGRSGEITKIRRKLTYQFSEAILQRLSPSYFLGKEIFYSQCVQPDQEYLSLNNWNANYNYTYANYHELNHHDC
Summary of the method: as §1

[14] = biological target: ELF4 (Homo sapiens, UniProt Q99607 1-663); conditions: protein: recombinant; tags: N-terminal GST; dsDNA, one strand shown
Summary of the method: as §1

[15] = biological target: T9, ELK4 (Homo sapiens, UniProt P28324-2 1-405); conditions: protein: recombinant; tags: N-terminal GST; dsDNA, one strand shown
T9 sequence: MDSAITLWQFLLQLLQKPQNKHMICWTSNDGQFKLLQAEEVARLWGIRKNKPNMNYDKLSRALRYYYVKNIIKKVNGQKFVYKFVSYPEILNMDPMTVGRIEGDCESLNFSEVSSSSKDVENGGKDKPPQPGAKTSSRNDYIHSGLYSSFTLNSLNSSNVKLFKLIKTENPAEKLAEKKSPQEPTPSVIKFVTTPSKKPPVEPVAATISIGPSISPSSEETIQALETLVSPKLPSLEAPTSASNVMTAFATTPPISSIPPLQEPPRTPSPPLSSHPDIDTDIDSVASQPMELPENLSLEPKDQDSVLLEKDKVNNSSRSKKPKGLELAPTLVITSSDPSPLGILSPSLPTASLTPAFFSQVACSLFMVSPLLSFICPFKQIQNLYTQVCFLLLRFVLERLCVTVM
Summary of the method: as §1

[16] = biological target: T10, ETV2 (Homo sapiens, UniProt O00321 1-342); conditions: protein: recombinant; tags: N-terminal GST; dsDNA, one strand shown
T10 sequence: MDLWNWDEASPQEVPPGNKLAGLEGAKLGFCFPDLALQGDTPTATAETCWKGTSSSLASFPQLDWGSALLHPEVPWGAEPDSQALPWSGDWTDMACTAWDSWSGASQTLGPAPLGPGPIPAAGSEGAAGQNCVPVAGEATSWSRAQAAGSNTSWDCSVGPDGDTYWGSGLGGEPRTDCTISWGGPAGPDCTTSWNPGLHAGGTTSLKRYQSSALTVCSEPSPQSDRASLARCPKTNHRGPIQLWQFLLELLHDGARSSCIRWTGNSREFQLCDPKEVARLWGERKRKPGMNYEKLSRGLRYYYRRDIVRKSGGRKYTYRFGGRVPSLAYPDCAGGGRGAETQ
Summary of the method: as §1

[17] = biological target: T11, ELF3 (Homo sapiens, UniProt P78545 1-371); conditions: protein: recombinant; tags: N-terminal GST; dsDNA, one strand shown
T11 sequence: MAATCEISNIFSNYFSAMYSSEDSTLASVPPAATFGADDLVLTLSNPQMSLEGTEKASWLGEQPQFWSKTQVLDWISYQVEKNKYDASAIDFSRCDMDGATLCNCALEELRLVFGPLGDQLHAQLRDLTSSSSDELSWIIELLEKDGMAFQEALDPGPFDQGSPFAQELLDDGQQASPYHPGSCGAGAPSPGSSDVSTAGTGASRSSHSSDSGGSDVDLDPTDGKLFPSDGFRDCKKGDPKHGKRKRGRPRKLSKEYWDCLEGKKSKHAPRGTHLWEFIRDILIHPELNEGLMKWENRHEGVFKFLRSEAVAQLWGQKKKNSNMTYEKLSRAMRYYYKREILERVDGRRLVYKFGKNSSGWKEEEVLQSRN
Summary of the method: as §1

[18] = biological target: ETV1 (Homo sapiens, UniProt P50549 1-477); conditions: protein: recombinant; tags: N-terminal GST; dsDNA, one strand shown
Summary of the method: as §1

SPIB, sequence (Q01892 whole entry): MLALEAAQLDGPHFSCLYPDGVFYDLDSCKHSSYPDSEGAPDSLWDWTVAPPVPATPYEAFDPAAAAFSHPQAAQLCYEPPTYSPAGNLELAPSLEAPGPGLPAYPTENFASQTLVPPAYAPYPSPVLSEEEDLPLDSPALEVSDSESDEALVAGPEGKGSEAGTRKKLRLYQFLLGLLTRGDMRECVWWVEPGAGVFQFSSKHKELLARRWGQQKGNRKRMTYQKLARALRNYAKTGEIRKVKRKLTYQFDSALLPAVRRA
ETV5, sequence (P41161 whole entry): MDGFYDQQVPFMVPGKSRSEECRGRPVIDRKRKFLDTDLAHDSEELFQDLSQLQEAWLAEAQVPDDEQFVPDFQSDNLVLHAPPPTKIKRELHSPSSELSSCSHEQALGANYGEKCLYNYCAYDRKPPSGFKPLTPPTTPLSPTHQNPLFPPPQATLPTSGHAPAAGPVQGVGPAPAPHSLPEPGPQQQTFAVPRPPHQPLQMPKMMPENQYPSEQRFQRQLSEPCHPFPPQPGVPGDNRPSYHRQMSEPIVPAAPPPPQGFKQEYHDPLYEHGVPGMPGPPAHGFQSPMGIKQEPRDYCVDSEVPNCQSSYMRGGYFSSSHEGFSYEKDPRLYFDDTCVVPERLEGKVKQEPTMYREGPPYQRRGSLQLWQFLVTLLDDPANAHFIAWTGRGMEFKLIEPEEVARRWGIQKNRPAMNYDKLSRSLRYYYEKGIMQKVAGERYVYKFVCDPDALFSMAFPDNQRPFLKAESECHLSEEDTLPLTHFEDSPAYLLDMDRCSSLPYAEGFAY
ELF4, sequence (Q99607 whole entry): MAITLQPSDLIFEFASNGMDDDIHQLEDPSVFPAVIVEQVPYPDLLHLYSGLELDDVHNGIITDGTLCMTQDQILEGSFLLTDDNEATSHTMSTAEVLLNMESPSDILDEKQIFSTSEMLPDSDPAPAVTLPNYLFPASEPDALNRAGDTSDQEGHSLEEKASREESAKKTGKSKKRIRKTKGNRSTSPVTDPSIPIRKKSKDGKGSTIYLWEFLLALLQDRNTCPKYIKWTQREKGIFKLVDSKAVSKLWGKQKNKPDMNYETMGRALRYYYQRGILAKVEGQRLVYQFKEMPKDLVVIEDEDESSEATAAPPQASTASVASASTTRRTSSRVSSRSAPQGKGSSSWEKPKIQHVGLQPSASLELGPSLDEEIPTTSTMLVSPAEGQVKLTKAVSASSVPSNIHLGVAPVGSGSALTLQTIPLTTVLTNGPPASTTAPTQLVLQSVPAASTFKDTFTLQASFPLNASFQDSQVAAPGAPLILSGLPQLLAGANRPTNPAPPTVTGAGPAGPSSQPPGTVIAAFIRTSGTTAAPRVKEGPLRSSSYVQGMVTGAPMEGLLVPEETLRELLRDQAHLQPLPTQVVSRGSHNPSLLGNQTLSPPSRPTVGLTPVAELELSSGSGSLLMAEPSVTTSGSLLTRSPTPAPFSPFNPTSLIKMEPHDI
HSF1, sequence (Q00613 whole entry): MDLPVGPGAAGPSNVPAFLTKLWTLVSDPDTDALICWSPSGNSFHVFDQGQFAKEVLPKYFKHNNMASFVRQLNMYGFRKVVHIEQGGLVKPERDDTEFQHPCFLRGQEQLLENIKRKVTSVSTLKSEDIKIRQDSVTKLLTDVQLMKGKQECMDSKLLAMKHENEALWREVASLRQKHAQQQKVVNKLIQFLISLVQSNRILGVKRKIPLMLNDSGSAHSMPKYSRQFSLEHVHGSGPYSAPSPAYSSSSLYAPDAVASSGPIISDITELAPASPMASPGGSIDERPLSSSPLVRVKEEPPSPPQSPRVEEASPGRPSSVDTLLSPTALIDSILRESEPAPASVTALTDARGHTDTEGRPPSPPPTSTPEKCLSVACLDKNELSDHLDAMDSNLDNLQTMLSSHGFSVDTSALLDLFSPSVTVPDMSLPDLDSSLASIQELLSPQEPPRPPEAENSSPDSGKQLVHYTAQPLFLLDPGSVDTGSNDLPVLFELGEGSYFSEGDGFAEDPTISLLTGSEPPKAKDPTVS
ETV1, sequence (P50549 whole entry): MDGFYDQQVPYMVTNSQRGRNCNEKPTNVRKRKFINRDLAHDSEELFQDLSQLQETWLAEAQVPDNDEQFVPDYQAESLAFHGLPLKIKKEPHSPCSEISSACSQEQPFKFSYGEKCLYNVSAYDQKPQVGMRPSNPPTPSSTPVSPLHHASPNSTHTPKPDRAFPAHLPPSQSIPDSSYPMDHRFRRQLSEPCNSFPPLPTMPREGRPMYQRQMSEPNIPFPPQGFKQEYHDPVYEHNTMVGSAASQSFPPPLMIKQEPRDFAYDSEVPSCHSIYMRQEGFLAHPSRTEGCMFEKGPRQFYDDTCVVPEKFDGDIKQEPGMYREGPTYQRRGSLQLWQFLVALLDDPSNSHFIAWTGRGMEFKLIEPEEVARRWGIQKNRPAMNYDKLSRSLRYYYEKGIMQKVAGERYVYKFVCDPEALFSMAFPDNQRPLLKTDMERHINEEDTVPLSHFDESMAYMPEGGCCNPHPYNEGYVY
ELF1, sequence (P32519 whole entry): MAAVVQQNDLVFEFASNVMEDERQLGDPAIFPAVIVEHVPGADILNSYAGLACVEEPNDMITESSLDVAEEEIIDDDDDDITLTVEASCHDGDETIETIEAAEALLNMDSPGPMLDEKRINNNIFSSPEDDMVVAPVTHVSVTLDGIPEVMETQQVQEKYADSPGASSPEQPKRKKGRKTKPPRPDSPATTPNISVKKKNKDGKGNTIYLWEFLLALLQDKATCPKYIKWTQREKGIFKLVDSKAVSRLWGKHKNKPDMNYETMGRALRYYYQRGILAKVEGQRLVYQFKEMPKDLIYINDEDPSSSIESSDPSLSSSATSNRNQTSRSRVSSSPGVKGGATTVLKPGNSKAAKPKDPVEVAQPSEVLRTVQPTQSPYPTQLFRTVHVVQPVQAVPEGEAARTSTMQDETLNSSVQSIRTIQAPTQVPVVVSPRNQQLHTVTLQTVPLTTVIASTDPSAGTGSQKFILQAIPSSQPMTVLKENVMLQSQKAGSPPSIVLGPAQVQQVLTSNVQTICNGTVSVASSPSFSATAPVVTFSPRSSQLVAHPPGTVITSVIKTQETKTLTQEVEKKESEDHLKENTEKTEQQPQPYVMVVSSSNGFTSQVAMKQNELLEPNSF

GAAGAA
binding signal [1]: 1.03 fold enrichment (6-mer frequency, TF over GST control) | binding signal [2]: 1.11 fold enrichment (6-mer frequency, TF over GST control) | binding signal [3]: 1.14 fold enrichment (6-mer frequency, TF over GST control) | binding signal [4]: 1.19 fold enrichment (6-mer frequency, TF over GST control) | binding signal [5]: 1.12 fold enrichment (6-mer frequency, TF over GST control) | binding signal [6]: 1.14 fold enrichment (6-mer frequency, TF over GST control) | binding signal [7]: 1.13 fold enrichment (6-mer frequency, TF over GST control) | binding signal [8]: 1.03 fold enrichment (6-mer frequency, TF over GST control) | binding signal [9]: 1.13 fold enrichment (6-mer frequency, TF over GST control) | binding signal [10]: 1.08 fold enrichment (6-mer frequency, TF over GST control) | binding signal [11]: 1.16 fold enrichment (6-mer frequency, TF over GST control) | binding signal [12]: 1.46 fold enrichment (6-mer frequency, TF over GST control) | binding signal [13]: 1.18 fold enrichment (6-mer frequency, TF over GST control) | binding signal [14]: 1.15 fold enrichment (6-mer frequency, TF over GST control) | binding signal [15]: 1.17 fold enrichment (6-mer frequency, TF over GST control) | binding signal [16]: 1.2 fold enrichment (6-mer frequency, TF over GST control) | binding signal [17]: 1.26 fold enrichment (6-mer frequency, TF over GST control) | binding signal [18]: 1.2 fold enrichment (6-mer frequency, TF over GST control)
